Reference: PubChem BioAssay (NCATS)
Results filed as inconclusive are left out. The source made the active and inactive calls. Unless noted, calls follow the shape of the dose curve; as a rule, active = well fitted inhibition curve with a large enough effect; inconclusive = small, poorly fitted or top-dose-only effect; inactive = flat fitted curve, though single readings scatter.

Assays:
[1] = AP1 Signaling Pathway (AID 357; active = well fitted curve in either direction with a large enough effect, not every such curve was filed as active; also: % is scaled to controls: 0 for no effect and ±100 for the full control effect)
Method in brief: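 ME-180 cells with beta-lactamase reporter under AP-1 response element, stimulated with EC50 EGF; compounds tested in titration series, 5 h at 37 °C. CCF4 substrate added 2.5 h at room temperature; 460/530 nm emission ratio gave %activity and AC50.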

[2] = biological target: Cytochrome P450 1A2 (Homo sapiens) (UniProt P05177); assay: p450-cyp1a2 (AID 410; calls by dose curve; also: potency is read from the fitted curve at half-maximal effect;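 as to activity change, negative = inhibition: -100% = full effect of reference inhibitor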)
Method in brief: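 Inhibition was calculated relative to 57 uM furafylline (full inhibition). The reaction used human CYP1A2 at 20nM with Luciferin-ME at its Km, 100uM, driven by an NADPH-regenerating system for 60 min at room temperature.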

[3] = NFAT Signaling Pathway (AID 444; active = well fitted curve in either direction with a large enough effect, not every such curve was filed as active;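 also: carbachol stimulus at about its EC50 of 1 µM final; % is scaled to controls: 0 for no effect and ±100 for the full control effect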); settings: Jurkat NFAT-bla M1, carbachol, beta-lactamase ratio, 5 h; at 17.2 µM (top of the series) unless noted
Method in brief: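 Read-out: CCF4 FRET ratio (460 nm/530 nm) after 1 h RT dye loading, used for %activity and AC50 from titration series. Cells: Jurkat NFAT-β-lactamase/M1 line, treated with compound plus 1 uM carbachol for 5 h, 37 °C.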

[4] = Stat Signaling Pathway (AID 446; active = well fitted curve in either direction with a large enough effect, not every such curve was filed as active;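 also: ME-180 cervical cancer cells given 40 pM IL-6 alongside compound; SIE-controlled beta-lactamase reporter measured as 460/530 nm FRET emission ratio; % is scaled to controls: 0 for no effect and ±100 for the full control effect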)
Method in brief: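 ME-180 cells carrying a SIE-driven beta-lactamase reporter are stimulated with 40 pM IL-6 for 5 h at 37C in the presence of compound. The 460/530 nm FRET substrate ratio is read after 2.5 h at RT. Data are normalised to 300 pM IL-6 and to 125 nM JAK inhibitor controls.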

[5] = biological target: Glucocorticoid receptor (Homo sapiens) (UniProt P04150); assay: GR-GFP Redistribution (AID 450;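 active = compounds whose dose series gives a full or clear partial fitted curve of increased nuclear translocation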; also: potency is read from the fitted curve at half-maximal effect); settings: U2OS GR-GFP nuclear translocation, laser cytometry, 2 h
[6] = biological target: Glucocorticoid receptor (Homo sapiens) (UniProt P04150); assay: GR-EFC Redistribution (AID 451; calls by dose curve; also: potency is read from the fitted curve at half-maximal effect); settings: CHO-K1 GR-EFC translocation, beta-gal luminescence, 2 h
Method in brief: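 Translocation of GR-ED fusion to nuclear EA restores b-gal, read by luminescence after 1 h room-temperature detection. Engineered CHO-K1 biosensor cells, 1,000/well, exposed 2 h at 37 C to titrations up to 46 uM final.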

[7] = biological target: Mitogen-activated protein kinase 10 (Mus musculus) (UniProt Q61831); assay: JNK3 AlphaScreen Assay (AID 530; active = well fitted curve in either direction with a large enough effect, not every such curve was filed as active;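 also: kinase came from lysate of stimulated human HepG2 cells; signal reports phosphorylation of biotinylated GST-cJun 1-79 at Ser73 with 10 µM ATP; % is scaled to controls: 0 for no effect and ±100 for the full control effect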)
Method in brief: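 Room-temperature AlphaScreen kinase assay; pre-activated HepG2 lysate as JNK3 source, biotin-GST-cJun(1-79) substrate, 10 uM ATP, compound 15 min preincubation.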

[8] = biological target: 3',5'-cyclic-AMP phosphodiesterase 4B (Homo sapiens) (UniProt Q07343); assay: qHTS Assay for Inhibitors of PDE-IV (AID 607; active = well fitted activation curve with a large enough effect in the main read-out, with a control signal flat, not every such curve was filed as active; also: % of control where 0% means no effect)
Method in brief: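 HEK293 ACTOne cells with CNG channel (1000/well), endogenous PDE4; membrane potential dye, compounds up to 22.9 uM final. Fluorescence Ex 535/Em 590; RO 20-1724 (100 uM final) as reference.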

[9] = qHTS Assay for Lipid Storage Modulators (AID 1519; calls by dose curve); settings: Drosophila S3 cells, BODIPY lipid droplet/cell ratio, laser cytometry, cells loaded with oleic acid; for activity change, negative = inhibition: at 25.7 µM (top of the series)
Method in brief: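 Cells seeded at 5,000 per well were treated with compounds over a concentration series and loaded with oleic acid (400 uM, as added). Lipid droplet fluorescence (488 nm excitation, 500-530 nm channel) was read by laser-scanning cytometry and normalized to 20 uM Triacsin C.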

[10] = biological target: Ubiquitin carboxyl-terminal hydrolase 1 (Homo sapiens) (UniProt O94782); assay: Inhibitors of USP1/UAF1: Pilot qHTS (AID 504865);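 also: rhodamine fluorescence freed from ubiquitin-rhodamine substrate followed over time; top concentration of the series differs between compounds; % is scaled to controls: 0 for no effect and ±100 for the full control effect; nearly all actives have a fitted effect of over 35% in size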
Method in brief: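 USP1/UAF1 complex (1nM) preincubated with compound 15 min at room temperature, then Ub-Rho substrate (150nM final) added. Fluorescence read kinetically at 480/540 nm, 6 reads every 60 seconds. Buffer: 50mM HEPES pH 7.8, 0.5mM EDTA, 0.1 mg/ml BSA, 1mM TCEP, 0.01% Tween-20.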

[11] = biological target: Luciferin 4-monooxygenase (Photinus pyralis) (UniProt P08659); assay: Biochemical firefly luciferase enzyme assay for NPC (AID 624030);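 also: purified P. pyralis luciferase at 10 nM with luciferin and ATP substrate; 0% = DMSO and -100% = full luciferase inhibition by PTC124 control; nearly all actives have a fitted effect of over 70% in size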
Method in brief: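 Direct inhibition of firefly luciferase enzyme (10 nM final, 50 mM Tris Acetate) assessed by luminescence within 5 minutes. Percent activity scaled between DMSO and PTC124 positive control, with concentration-effect curves classified by fit quality and response.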

[12] = qHTS profiling for inhibitors of Plasmodium falciparum proliferation (AID 504749);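 also: 0% = DMSO vehicle and full inhibition = artemisinin control; nearly all actives have a fitted effect of over 60% in size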; settings: P. falciparum in erythrocytes, SYBR Green DNA, 72 h, at 12.8 µM (top of the series)
Method in brief: (§1)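 Three-day growth assay of blood-stage parasites in erythrocytes (0.3% parasitemia, 2.5% hematocrit) at 37 C, 5% CO2, quantified by SYBR Green DNA staining after overnight detergent lysis.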

C2A = assay: as above; settings: P. falciparum in erythrocytes, SYBR Green DNA, 72 h; series mostly up to 12.8 µM
Method in brief: as §1

CP217 = assay: as above; settings: P. falciparum in erythrocytes, SYBR Green DNA, 72 h; series mostly up to 12.8 µM
Method in brief: as §1

CP250 = assay: as above; settings: P. falciparum in erythrocytes, SYBR Green DNA, 72 h; series mostly up to 12.8 µM
Method in brief: as §1

FAB9 = assay: as above; settings: P. falciparum in erythrocytes, SYBR Green DNA, 72 h; series mostly up to 12.8 µM
Method in brief: as §1

JCK = assay: as above; settings: P. falciparum in erythrocytes, SYBR Green DNA, 72 h; series mostly up to 12.8 µM
Method in brief: as §1

PC49 = assay: as above; settings: P. falciparum in erythrocytes, SYBR Green DNA, 72 h; series mostly up to 12.8 µM
Method in brief: as §1

SC27B = assay: as above; settings: P. falciparum in erythrocytes, SYBR Green DNA, 72 h; series mostly up to 12.8 µM
Method in brief: as §1

CP238 = assay: as above; settings: P. falciparum in erythrocytes, SYBR Green DNA, 72 h; series mostly up to 12.8 µM
Method in brief: as §1

[13] = measured here: cell count channel max response
[14] = measured here: lipid channel max response

Ubiquitin carboxyl-terminal hydrolase 1 (Homo sapiens), sequence (O94782 whole entry, looked up): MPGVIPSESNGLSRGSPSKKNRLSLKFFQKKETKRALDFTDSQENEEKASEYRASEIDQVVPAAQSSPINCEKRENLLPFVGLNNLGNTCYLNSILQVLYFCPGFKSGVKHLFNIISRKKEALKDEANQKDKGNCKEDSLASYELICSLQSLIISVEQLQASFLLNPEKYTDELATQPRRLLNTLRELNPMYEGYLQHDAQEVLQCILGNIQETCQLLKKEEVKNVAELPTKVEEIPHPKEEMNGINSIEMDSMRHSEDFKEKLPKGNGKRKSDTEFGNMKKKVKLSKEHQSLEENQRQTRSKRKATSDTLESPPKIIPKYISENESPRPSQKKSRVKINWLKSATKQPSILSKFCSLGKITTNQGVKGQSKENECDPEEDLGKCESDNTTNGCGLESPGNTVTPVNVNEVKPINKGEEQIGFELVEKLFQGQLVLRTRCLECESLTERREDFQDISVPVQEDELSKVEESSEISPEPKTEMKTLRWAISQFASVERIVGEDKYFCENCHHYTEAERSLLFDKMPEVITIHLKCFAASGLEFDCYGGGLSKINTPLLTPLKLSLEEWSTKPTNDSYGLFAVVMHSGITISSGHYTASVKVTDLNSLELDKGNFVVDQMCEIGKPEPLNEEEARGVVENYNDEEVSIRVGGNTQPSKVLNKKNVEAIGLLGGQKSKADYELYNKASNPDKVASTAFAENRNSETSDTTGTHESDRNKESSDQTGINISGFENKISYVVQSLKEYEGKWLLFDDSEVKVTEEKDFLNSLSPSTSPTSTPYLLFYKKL
Cytochrome P450 1A2 (Homo sapiens), sequence (P05177 whole entry, looked up): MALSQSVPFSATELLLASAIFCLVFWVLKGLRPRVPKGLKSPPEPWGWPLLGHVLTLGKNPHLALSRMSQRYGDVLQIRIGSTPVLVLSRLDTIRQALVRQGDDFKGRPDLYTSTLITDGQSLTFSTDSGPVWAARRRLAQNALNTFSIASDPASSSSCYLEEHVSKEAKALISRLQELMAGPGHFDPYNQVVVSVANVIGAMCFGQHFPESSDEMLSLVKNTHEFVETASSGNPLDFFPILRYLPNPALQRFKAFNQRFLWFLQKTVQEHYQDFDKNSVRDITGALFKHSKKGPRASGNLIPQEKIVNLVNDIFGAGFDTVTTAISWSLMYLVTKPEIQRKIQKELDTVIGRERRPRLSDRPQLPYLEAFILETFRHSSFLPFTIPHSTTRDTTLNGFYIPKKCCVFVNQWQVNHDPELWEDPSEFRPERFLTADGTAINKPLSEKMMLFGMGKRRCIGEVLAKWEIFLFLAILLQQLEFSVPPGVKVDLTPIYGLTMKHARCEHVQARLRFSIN
3',5'-cyclic-AMP phosphodiesterase 4B (Homo sapiens), sequence (Q07343 whole entry, looked up): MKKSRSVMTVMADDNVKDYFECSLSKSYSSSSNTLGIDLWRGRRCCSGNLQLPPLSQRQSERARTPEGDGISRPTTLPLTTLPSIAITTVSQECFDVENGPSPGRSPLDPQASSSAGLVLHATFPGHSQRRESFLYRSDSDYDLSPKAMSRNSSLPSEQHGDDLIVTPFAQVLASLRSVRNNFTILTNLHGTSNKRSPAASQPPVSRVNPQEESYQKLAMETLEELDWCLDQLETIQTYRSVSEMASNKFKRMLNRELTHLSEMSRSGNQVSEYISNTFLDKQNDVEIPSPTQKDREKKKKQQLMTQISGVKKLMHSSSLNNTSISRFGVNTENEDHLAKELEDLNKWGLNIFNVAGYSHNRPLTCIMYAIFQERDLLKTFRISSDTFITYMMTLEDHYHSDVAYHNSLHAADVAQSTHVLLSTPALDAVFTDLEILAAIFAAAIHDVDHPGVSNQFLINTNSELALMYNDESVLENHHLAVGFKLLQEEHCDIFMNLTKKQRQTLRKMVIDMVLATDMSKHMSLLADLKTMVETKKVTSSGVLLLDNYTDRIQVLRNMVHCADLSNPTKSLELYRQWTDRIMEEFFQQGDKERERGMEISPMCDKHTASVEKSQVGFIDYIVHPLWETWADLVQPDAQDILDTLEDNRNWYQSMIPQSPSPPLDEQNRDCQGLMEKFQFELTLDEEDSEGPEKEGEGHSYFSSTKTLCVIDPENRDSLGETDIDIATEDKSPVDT
Glucocorticoid receptor (Homo sapiens), sequence (P04150 whole entry, looked up, the tested form may be a part): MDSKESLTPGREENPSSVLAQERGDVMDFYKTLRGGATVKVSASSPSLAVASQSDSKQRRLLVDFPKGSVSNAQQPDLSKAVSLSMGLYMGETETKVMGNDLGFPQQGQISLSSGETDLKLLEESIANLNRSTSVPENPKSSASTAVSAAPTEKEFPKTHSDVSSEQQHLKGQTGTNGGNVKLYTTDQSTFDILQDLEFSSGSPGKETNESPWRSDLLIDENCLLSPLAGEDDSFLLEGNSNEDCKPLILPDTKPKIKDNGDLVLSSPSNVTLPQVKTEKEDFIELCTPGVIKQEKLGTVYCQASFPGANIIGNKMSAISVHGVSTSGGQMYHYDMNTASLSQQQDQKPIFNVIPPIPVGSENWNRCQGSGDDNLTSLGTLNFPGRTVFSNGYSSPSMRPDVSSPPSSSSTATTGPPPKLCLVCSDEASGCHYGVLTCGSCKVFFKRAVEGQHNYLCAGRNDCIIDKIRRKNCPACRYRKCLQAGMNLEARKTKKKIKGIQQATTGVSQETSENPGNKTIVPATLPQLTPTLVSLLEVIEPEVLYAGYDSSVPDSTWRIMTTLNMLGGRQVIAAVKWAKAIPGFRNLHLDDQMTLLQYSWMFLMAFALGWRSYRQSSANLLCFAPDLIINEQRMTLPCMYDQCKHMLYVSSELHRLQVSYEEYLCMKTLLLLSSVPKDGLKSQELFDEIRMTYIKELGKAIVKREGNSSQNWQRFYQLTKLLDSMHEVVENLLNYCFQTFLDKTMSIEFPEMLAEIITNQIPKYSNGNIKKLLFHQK
Luciferin 4-monooxygenase (Photinus pyralis), sequence (P08659 whole entry, looked up): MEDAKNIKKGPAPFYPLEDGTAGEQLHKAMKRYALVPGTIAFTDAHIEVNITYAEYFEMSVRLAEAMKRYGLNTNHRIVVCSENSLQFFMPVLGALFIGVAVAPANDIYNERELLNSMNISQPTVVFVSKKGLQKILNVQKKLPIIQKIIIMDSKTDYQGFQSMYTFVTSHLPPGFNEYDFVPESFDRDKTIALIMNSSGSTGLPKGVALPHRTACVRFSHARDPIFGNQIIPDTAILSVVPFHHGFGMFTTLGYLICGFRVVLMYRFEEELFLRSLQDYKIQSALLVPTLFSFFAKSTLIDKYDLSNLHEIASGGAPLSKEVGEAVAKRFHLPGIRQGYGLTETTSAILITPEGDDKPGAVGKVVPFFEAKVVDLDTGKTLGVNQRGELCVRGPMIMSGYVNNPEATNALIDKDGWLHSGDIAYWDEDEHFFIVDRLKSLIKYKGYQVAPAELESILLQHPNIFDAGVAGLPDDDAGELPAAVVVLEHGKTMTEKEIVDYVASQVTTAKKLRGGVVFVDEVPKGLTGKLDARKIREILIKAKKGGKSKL

C[C@H]1[C@@H](O)[C@@H](C)\C=C/C=C\C=C/C=C\C=C/C=C\C=C/[C@@H](O[C@H]2O[C@@H](C)[C@@H](O)[C@@H](N)[C@@H]2O)C[C@@H]2O[C@](O)(C[C@@H](O)C[C@@H](O)[C@@H](O)CC[C@@H](O)C[C@@H](O)CC(=O)O[C@H]1C)C[C@@H](O)[C@H]2C(=O)O (stereo in doubt)
inactive: outcome [1] | Potency [2] | activity change, negative = inhibition [3] -11.5% | outcome [4] | Potency [5] > 20.6 µM | Potency [6] > 20.6 µM | Potency [7] | outcome [8] | activity change, negative = inhibition [9] 3.52% | Potency [10]
0.724%: max response [9, 13]
3.85%: max response [9, 14]

CCC(=O)O[C@@H]1[C@H](C)O[C@H](O[C@H]2[C@@H](N(C)C)[C@H](O)[C@@H](O[C@@H]3[C@@H](CC=O)C[C@@H](C)[C@@H](O)/C=C\C=C/C[C@@H](C)OC(=O)C[C@@H](OC(=O)CC)[C@H]3OC)O[C@H]2C)C[C@]1(C)O
-6.47%: max response [9, 14]
-5.96%: max response [9, 13]
inactive: outcome [1] | Potency [2] | activity change, negative = inhibition [3] 3.96% | outcome [4] | Potency [5] > 20.6 µM | Potency [6] > 20.6 µM | outcome [8] | activity change, negative = inhibition [9] -0.346% | Potency [11] | activity, negative = inhibition ([12]; parasite line A) -18.8% | activity, negative = inhibition ([12]; parasite line B) -28.9% | Potency (C2A) | Potency (CP217) | Potency (CP250) | Potency (FAB9) | Potency (JCK) | Potency (PC49) | Potency (SC27B)

NS(=O)(=O)c1cc2c(cc1Cl)N[C@@H](CC1CCCC1)NS2(=O)=O
1.17%: max response [9, 13]
inactive: outcome [1] | Potency [2] | activity change, negative = inhibition [3] -6.75% | outcome [4] | Potency [5] > 20.6 µM | Potency [6] > 20.6 µM | Potency [7] | outcome [8] | activity change, negative = inhibition [9] -0.977% | Potency [11] | activity, negative = inhibition ([12]; parasite line A) -0.239% | activity, negative = inhibition ([12]; parasite line B) 5.35% | Potency (C2A) | Potency (CP217) | Potency (CP238) | Potency (CP250) | Potency (FAB9) | Potency (JCK) | Potency (SC27B)
1.04%: max response [9, 14]

C=CCOc1ccccc1OC[C@H](O)CNC(C)C
inactive: outcome [1] | activity change, negative = inhibition [3] -9.75% | outcome [4] | Potency [5] > 20.6 µM | Potency [6] > 20.6 µM | Potency [7] | outcome [8] | activity change, negative = inhibition [9] 2.07% | Potency [10] | Potency [11] | activity, negative = inhibition ([12]; parasite line A) -6.89% | activity, negative = inhibition ([12]; parasite line B) -26.4% | Potency (C2A) | Potency (CP217) | Potency (CP238) | Potency (CP250) | Potency (FAB9) | Potency (JCK) | Potency (PC49) | Potency (SC27B)
-12.4%: max response [9, 13]
-9.74%: max response [9, 14]
active: Potency [2] 5.01 µM

CN(C)CCn1nnnc1SCC1=C(C(=O)O)N2C(=O)[C@@H](NC(=O)Cc3csc(N)n3)[C@@H]2SC1
-8.86%: max response [9, 14]
-8.06%: max response [9, 13]
inactive: outcome [1] | Potency [2] | activity change, negative = inhibition [3] -2.63% | outcome [4] | Potency [5] > 20.6 µM | Potency [6] > 20.6 µM | Potency [7] | outcome [8] | activity change, negative = inhibition [9] -0.351% | Potency [10] | Potency [11] | activity, negative = inhibition ([12]; parasite line A) 0.61% | activity, negative = inhibition ([12]; parasite line B) 1.06% | Potency (C2A) | Potency (CP217) | Potency (CP238) | Potency (CP250) | Potency (FAB9) | Potency (PC49) | Potency (SC27B)
